Assay outcomes as filed in PubChem.
Sampled rows, rich in hits. Any-hit rate of the full collection: about 15%.
Pf growth 96h – P. falciparum growth inhibition at 96 hours; P. falciparum luciferase reporter growth, 96 h; Potency, µM (top dose mostly 28.7 µM), for inactives: top-dose activity change, negative = inhibition, usual class: inhibitors; actives 6.9% (n = 320,000); also: potency is read from the fitted curve at half-maximal effect; % is scaled to controls: 0 for no effect and ±100 for the full control effect
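Cell-based qHTS: luciferase-tagged P. falciparum in erythrocytes (2% hematocrit, 0.05% parasitemia final) incubated with compounds for 96 hours, 37 C, 5% CO2; luciferase detection reagent then added and luminescence measured.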
HCMV antiviral – human cytomegalovirus inhibition | HFF cells, HCMV-luciferase reporter, 72 h; active compounds read low | activity change, negative = inhibition, % at 57.5 µM | actives 4.5% (n = 410,000); in the data active = activity change below about -60%; inconclusive = no clear call, values can overlap the other calls; inactive = above about -39%; also: % is scaled to controls: 0 for no effect and ±100 for the full control effect
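Inhibition of viral replication was scored as loss of reporter luminescence in HFFs infected with HCMV-luciferase (MOI 1 PFU/cell) for 72 h; compounds tested at 2 doses, normalized to buffer and Salinomycin controls.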
Pf growth 48h – P. falciparum growth inhibition at 48 hours (one generation); P. falciparum luciferase growth in erythrocytes, 48 h; actives 5.9% (n = 310,000); Potency, µM (highest dose often 28.7 µM), for the others: at the highest dose activity change, negative = inhibition, most hits filed as inhibitors; also: potency is read from the fitted curve at half-maximal effect; % is scaled to controls: 0 for no effect and ±100 for the full control effect
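Parasite viability was followed by luminescence of a genomically integrated firefly luciferase. Cultures held 0.1% parasitemia at 2% hematocrit (final), incubated under 5% CO2 at 37 C.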
HCV inh – HCV inhibition. Huh7.5.1 HCVcc-Cre infection, luciferase reporter, 44 h. Potency, µM (top dose mostly 41.8 µM), for inactives: top-dose activity change, negative = inhibition, hits mostly inhibitors. actives 3.4% (n = 340,000); also: potency is read from the fitted curve at half-maximal effect; % is scaled to controls: 0 for no effect and ±100 for the full control effect
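Luciferase read-out (15 sec integration) after a 15 min room-temperature substrate step quantifies HCVcc-Cre infection. Cells, 1,000 per well, had compound added 4 h post-plating, then virus at ~0.5 moi, and were cultured 44 h.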
SARS PLpro yeast – SARS-CoV PLP inhibition in yeast. Potency, µM (top dose mostly 32.9 µM), without a hit: at the highest dose activity, positive = growth rescue, hits mostly activators. actives 0.19% (n = 330,000). S. cerevisiae expressing SARS-CoV PLpro, growth rescue; calls by dose curve; also: potency is read from the fitted curve at half-maximal effect; 0% is about no effect; nearly all actives have a fitted effect of over 55% in size
Sm TGR inh – blocks Schistosoma mansoni thioredoxin glutathione reductase | Q962Y6 | purified TGR, DTNB reduction, TNB absorbance 405 nm | Potency, µM (highest dose often 114 µM), inactives show at the top dose activity change, negative = inhibition, actives largely listed as inhibitors | actives 3% (n = 360,000); also: potency is read from the fitted curve at half-maximal effect; % is scaled to controls: 0 for no effect and ±100 for the full control effect; nearly all actives have a fitted effect of over 60% in size
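First, TGR (20 nM dispensed) and NADPH were mixed with compound. Second, a 15 min room-temperature incubation followed. Third, further NADPH and then DTNB were added to start the reaction. Finally, TNB absorbance was monitored kinetically.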
Numbers without * were called inactive; ? = inconclusive; . = no result given; [ ] = remark or other dose. Unless noted, calls follow the shape of the dose curve; as a rule, active = well fitted curve in the direction sought with a large enough effect; inconclusive = small, poorly fitted or top-dose-only effect, or another doubt; inactive = no such curve, though single readings can be large; an effect the other way counts as inactive or inconclusive.

SMILES	Pf growth 96h	HCMV antiviral	Pf growth 48h	HCV inh	SARS PLpro yeast	Sm TGR inh
Cc1ccc(-n2nc3c(N4CCC(C(=O)NCCc5ccccc5)CC4)nnc(C)c3c2C)cc1	.	-19	.	.	.	-4%
O=C(NCCc1ccccc1Cl)c1ccc(Cn2c(=O)c3cccn3c3cccnc32)cc1	.	-84*	.	.	.	0%
Cc1ccc(S(=O)(=O)N2[C@@H](c3cccc(Cl)c3)C(C(=O)O)=CC[C@H]2c2ccc3c(c2)OCO3)cc1	?	-12	9.3µM*	13%	0%	-17%
Cc1ccc(C2(c3noc(CN(C)CC4CCCCO4)n3)CCCC2)cc1 (centres undefined)	?	-6	?	?	-1%	1%[57.1 µM]
O=C1CC(N2CCN(Cc3ccc4c(c3)OCO4)CC2)C(=O)N1c1cccc(Cl)c1 (centres undefined)	.	-24	31%	12%	-10%	50µM*
CCOC(=O)N1CC=C2C(C#N)=C(N)C(C#N)(C#N)[C@H](c3ccc(OC(C)C)c(OCC)c3)[C@H]2C1	-19%	25	5.2µM*	?	2%	-22%
O=C(CN(C(=O)Cn1nnc(-c2cccs2)n1)c1cnc2ccccc2c1)NCC1CCCO1 (centres undefined)	15µM*	-7	?	-3%	19%	-4%
COc1ccc2c(CC(=O)Nc3ccc(OC)c(S(=O)(=O)N4CCOCC4)c3)coc2c1	15%	-19	5%	-22%	13%	1%
C/C=C(\C)CN1CCC(n2nccc2NC(=O)c2ccc3c(c2)OCO3)CC1	-1%	23	-10%	.	-4%	2%
COc1cc([N+](=O)[O-])ccc1-c1ccc(C(=O)Nc2ccc(NC(C)=O)cc2)o1	-5%	?	8%	-16%	13%	20µM*
O=C(Nc1ccccc1N1CCOCC1)C1Cc2ccccc2CN1C(=O)c1ccco1 (centres undefined)	.	11	10µM*	11%	2%	?
CC(=O)c1ccc(S(=O)(=O)N2CCN(C(=O)CSc3ccc(C)c(C)c3)CC2)cc1	-27%	-17	?	-7%	2%	-23%
O=C(Nc1ccccc1C(=O)Nc1ccccc1)c1ccccc1F	?	?	6%[0.00184 µM]	-12%	0%	-2%
Cc1ccsc1C(=O)N1CCC1(C)C(=O)NCCC#N (centres undefined)	.	5	.	.	.	.
N#Cc1c2c(c(=S)n(-c3ccccc3)c1N)CCCC2	7%	28	-8%	?	-6%	40µM*
CCOc1ccccc1Oc1nc(C)nc2c1oc1ccccc12	.	-7	.	.	.	7%
O=C(Nc1ccccc1N1CCCC1)C1CCN(S(=O)(=O)c2ccccc2C(F)(F)F)CC1	?	-15	?	?	-5%	-12%
COc1ccc(NC(=O)CSc2nnnn2C2CC2)cc1S(=O)(=O)N1CCOCC1	?	-29	-19%	?	8%	-7%
CCN1CC(CN(C)Cc2cn(-c3ccc(C)cc3)nc2-c2cccc(C)c2)CC1=O (centres undefined)	?	13	10µM*	-12%	1%	-3%
CCOC(=O)c1ccc(N2C(=O)c3cccc4c(C(=O)O)ccc(c34)C2=O)cc1	?	49	-6%	6%	0%	-8%
Cc1cccc2cc(CN(CCCN3CCOCC3)Cc3nnnn3C(C)(C)C)c(=O)[nH]c12	.	-11	-7%	-2%	2%	?
CCOC(=O)c1ccc(N2C(=O)c3n[nH]c(C)c3C2c2ccc(OC)cc2)cc1 (centres undefined)	?	6	?	-19%	1%	-1%
CCOC(=O)/C=C/COc1ccccc1[N+](=O)[O-]	21%	-63*	100%	3%	-16%	2%
O=C(/C=C/c1cccs1)Nc1ccc(Br)cn1	328%	-66*	274%	8%	-18%	-3%
Cc1cn([C@H]2C[C@H](O)[C@@H](CCC(=O)NCCc3cccs3)O2)c(=O)[nH]c1=O	.	-3	.	.	.	.
O=C(O)CCC(=O)N1CCN(S(=O)(=O)c2ccc3ccccc3c2)CC1	8%	?	40%	0%	-1%	-7%
COC(=O)CCCC1=CC2=C(c3ccccc3)C(=O)C(C)(OC(=O)C3CCCC3)C(=O)C2=CN1CCc1c[nH]c2ccccc12 (centres undefined)	?	3	?	?	5%	8.9µM*
O=C(NC1C2CCCC1CN(C1CC1)C2)c1ccc(Cl)cc1 (centres undefined)	?	-64*	?	?	-3%	80%
